Assay results published in PubChem BioAssay.
Inconclusive results are not listed. Activity calls are given as the source filed them. Unless noted, no rule for the calls is given here.

How the values were obtained:
[1] = yeast TOR pathway RPL19A-GFP modulators, primary screen, cell-based, S. cerevisiae, multiplex flow cytometry (AID 1862; in the data active = percent of DMSO control GFP below about 86%;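 also: lower values mimic rapamycin by blocking the RPL19A rise seen in DMSO cells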); details: S. cerevisiae RPL19A-GFP strain, flow cytometry fluorescence, 3 h; at 10 µM; stronger effect = lower value
[2] = modulators of MEP2-GFP levels in yeast, primary screen, S. cerevisiae, multiplex flow cytometry (AID 1867;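 active = GFP response, as percent of the DMSO control, above the screen-wide mean plus 3 SD, about 139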;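 also: median GFP channel fluorescence of barcode-gated MEP2-GFP cells measured by flow cytometry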); details: S. cerevisiae MEP2-GFP strain, 3 h, at 10 µM, stronger effect = higher value
[3] = modulators of CIT2-GFP expression in yeast, primary screen, S. cerevisiae, GFP fusion, multiplex flow cytometry (AID 1870;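 active = percent response above a set limit, the screen-wide mean plus 3 SD, cut at about 130% in these data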;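 also: barcoded CIT2-GFP strain pooled with four other GFP strains with rapamycin as positive control; median GFP fluorescence per well over plate mean of DMSO wells so 100% = DMSO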); details: 3 h, at 10 µM, stronger effect = higher value
[4] = modulators of LAP4-GFP expression in yeast, primary screen, S. cerevisiae, multiplex flow cytometry (AID 1873;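 active = GFP signal, as percent of the solvent control, above the screen mean plus 3 SD, about 149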); details: 3 h, at 10 µM, stronger effect = higher value
[5] = modulators of AGP1-GFP expression in yeast TOR pathway, primary screen, cell-based, multiplex flow cytometry, S. cerevisiae (AID 1887;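 active = GFP signal above the screen-wide mean plus 3 SD, that is over about 124.5% of the solvent control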;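 also: AGP1-GFP fusion strain of S. cerevisiae within a five-strain barcoded multiplex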); details: 3 h, at 10 µM, stronger effect = higher value
[6] = inhibitors of CD8+ T cell-vesicle binding, pilot screen, LFA-1/ICAM-1 modulator project, MLPCN validation set, flow cytometry (AID 2523;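 active = response below a set limit, under 55% cells CD8-positive and vesicle-bound, and CD8 cells' 90th-percentile brightness under 279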;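 as to vesicle binding response: mean PE anti-B7-1 fluorescence of CD8+ cells relative to row control; 100% = QL9-loaded vesicles with DMSO vehicle in the same plate row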); details: 2C mouse CD8+ T cells, at 7 µM, stronger effect = lower value; double positive events: measured here: CD8+/vesicle+ event percentage
[7] = biological target: Integrin beta-1 (Homo sapiens) + Integrin alpha-4 (Homo sapiens) (UniProt P13612+P05556); assay: inhibition of HUTS-21 binding to VLA-4, pilot screen, VLA-4 allosteric modulator project, U937 cells, HUTS-21 mAb, flow cytometry, validation set (AID 2674;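 active = inhibition above 50%, about 3 SD of the validation set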;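 also: antibody binding induced by the VLA-4 ligand LDV present at three times its Kd; 0% = LDV ligand with antibody and no compound and 100% = antibody without LDV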); details: HUTS-21 LIBS mAb binding, at 6.7 µM, stronger effect = higher value
[8] = superoxide lowering in aged yeast cells, pilot screen, validation compound set (AID 2706;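 active = superoxide response below 65% of plate, a cut near 3 SD across the whole screen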;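 also: yeast exposed to compound for one week at 30 degrees C before staining; 100% = mean of all compound wells on the same plate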); details: S. cerevisiae aging, superoxide DHE fluorescence; at 10 µM; stronger effect = lower value
[9] = biological target: Beta-adrenergic receptor kinase 1 (Homo sapiens) (UniProt P25098); assay: GRK2 binders displacing RNA aptamer, biochemical, validation, human GRK2, bead flow cytometry (AID 488806;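 active = aptamer binding inhibition above 30%, about 3 SD of noise from non-fluorescent compounds; inactive = inhibition at or below 30%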); details: bead-bound GRK2, FAM-aptamer displacement, at 10 µM, stronger effect = higher value
[10] = biological target: Beta-2 adrenergic receptor (Homo sapiens) (UniProt P07550); assay: beta2AR agonists driving receptor internalization, pilot screen, cell-based, FAP fluorogen, flow cytometry, validation set (AID 504459;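 active = percent response above 42, roughly 3 SD of non-fluorescent test compounds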;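 also: agonist-driven loss of surface beta2AR via internalization measured by FAP dye flow cytometry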); details: Am2.2-beta2AR cells, FAP surface receptor flow cytometry; at 10 µM; stronger effect = higher value
[11] = biological target: AP-2 complex subunit beta (Homo sapiens) (UniProt P63010); assay: inhibitors of arrestin peptide binding to AP2, pilot screen, biochemical, validation set, GST-AP2 beads, flow cytometry (AID 504541;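 active = inhibition above 54%, about 3 SD of non-fluorescent compounds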;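 also: AP2 carries R879A mutation and is captured from E. coli lysate; bead-bound FITC arrestin peptide fluorescence measuring arrestin peptide binding to AP2; 0% = DMSO wells and 100% = excess unlabeled arrestin peptide control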); details: FITC arrestin peptide, at 10 µM, stronger effect = higher value
[12] = yeast V-ATPase proton transport modulators, S. cerevisiae, pHLuorin, HTS validation (AID 504600; in the data active = response above about 15%;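 also: plate controls were DMSO for no effect and reference compound for full effect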); details: S. cerevisiae pHLuorin cytosolic pH, at 10 µM, stronger effect = higher value
[13] = tested on: anti-desmoglein-3 scFv antibody binding to human DSG3; assay: inhibitors of anti-DSG3 scFv binding to DSG3, pilot screen, biochemical, validation compound set, bead-based, flow cytometry (AID 588368;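 active = binding below the plate cutoff, the plate median minus 3 SD, with a reading above zero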;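 also: signal is the median channel fluorescence of bead-bound GFP antibody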); details: Protein G beads, DSG3-Fc, scFv-GFP binding, at 10 µM, stronger effect = lower value
[14] = tested on: Botulinum neurotoxin type F light chain protease (Clostridium botulinum); assay: Botulinum neurotoxin type F light chain protease inhibition, multiplex microsphere flow cytometry, validation set (AID 588459); details: multiplex microsphere protease substrate cleavage assay, at 10 µM, stronger effect = higher value
[15] = biological target: Botulinum neurotoxin type A (Clostridium botulinum) (UniProt P0DPI0); assay: BoNT/A light chain protease inhibitors, biochemical, multiplex microsphere flow cytometry, validation set (AID 588460); details: at 10 µM, stronger effect = higher value
[16] = biological target: Lethal factor (Bacillus anthracis) (UniProt P15917); assay: Lethal factor protease inhibitors, Bacillus anthracis, multiplex microsphere cleavage assay, validation set (AID 588461); details: flow cytometry, at 10 µM, stronger effect = higher value
[17] = inhibitors of fungal efflux pumps CDR1, CDR2, MDR1, pilot screen, validation compound set, multiplex, phenotypic (AID 588506;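 active = efflux inhibition above 0.42, the validation set average plus 4 SD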;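 also: Nile Red retained in cells so higher fluorescence means more efflux inhibition; 0 = negative control wells and 1 = enniatin B 25 µM full block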); details: S. cerevisiae pump-expressing triplex, Nile Red efflux flow cytometry; at 10 µM; stronger effect = higher value
[18] = biological target: ATP-binding cassette sub-family B member 6 (Homo sapiens) (UniProt Q9NP58); assay: ABCB6 transporter inhibitors, pilot screen, K562-ABCB6 cells, flow cytometry, validation set (AID 588550;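 active = inhibition above the screen-wide mean plus 3 SD, about 51%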;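 also: 0% = DMSO wells and 100% = benzethonium chloride 70 µM positive control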); details: K562-ABCB6 porphyrin accumulation, 1 h, at 10 µM, stronger effect = higher value
[19] = promoters of myeloid differentiation in arrested cells, primary screen, cell-based, GFP/MAC1 double positive, flow cytometry, validation set (AID 588685;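 active = differentiation response of at least 50%, scaled between solvent and reference control, from cells with both markers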;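 also: compound exposure lasts four days before antibody staining and flow analysis; 0% = DMSO wells and 100% = 5 µM fulvestrant positive control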); details: ER-HoxA9 marrow cells, stronger effect = higher value

Sequence of Beta-adrenergic receptor kinase 1 (Homo sapiens) (P25098 whole entry, looked up): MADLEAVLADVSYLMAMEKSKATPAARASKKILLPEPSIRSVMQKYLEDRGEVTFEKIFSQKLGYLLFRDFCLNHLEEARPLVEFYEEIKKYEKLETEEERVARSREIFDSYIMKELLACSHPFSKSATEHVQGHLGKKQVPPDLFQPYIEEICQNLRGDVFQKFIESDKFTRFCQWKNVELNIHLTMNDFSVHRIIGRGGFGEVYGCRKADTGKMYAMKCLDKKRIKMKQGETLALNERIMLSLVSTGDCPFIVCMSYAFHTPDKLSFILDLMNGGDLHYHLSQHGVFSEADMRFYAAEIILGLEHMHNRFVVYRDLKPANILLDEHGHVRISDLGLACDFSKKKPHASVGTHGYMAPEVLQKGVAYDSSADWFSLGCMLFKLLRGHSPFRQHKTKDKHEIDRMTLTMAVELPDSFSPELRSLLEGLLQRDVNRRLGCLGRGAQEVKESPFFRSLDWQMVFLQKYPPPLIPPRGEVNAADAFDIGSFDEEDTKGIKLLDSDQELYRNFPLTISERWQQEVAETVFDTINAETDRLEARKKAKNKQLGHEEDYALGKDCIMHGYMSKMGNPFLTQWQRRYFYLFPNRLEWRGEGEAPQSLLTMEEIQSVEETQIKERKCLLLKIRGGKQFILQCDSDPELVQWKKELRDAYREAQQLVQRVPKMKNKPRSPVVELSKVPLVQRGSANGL
Sequence of Beta-2 adrenergic receptor (Homo sapiens) (P07550 whole entry, looked up): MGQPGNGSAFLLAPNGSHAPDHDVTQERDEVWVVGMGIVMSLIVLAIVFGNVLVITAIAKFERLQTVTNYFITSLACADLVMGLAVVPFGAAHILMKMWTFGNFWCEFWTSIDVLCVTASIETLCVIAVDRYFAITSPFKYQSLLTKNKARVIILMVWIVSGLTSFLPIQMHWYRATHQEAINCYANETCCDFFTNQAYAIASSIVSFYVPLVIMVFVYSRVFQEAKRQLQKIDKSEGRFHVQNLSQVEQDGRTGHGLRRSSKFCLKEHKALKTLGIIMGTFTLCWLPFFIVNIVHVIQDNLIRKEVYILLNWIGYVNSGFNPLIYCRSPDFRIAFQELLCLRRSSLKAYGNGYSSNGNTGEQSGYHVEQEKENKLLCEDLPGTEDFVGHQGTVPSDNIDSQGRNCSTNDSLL
Sequence of Botulinum neurotoxin type A (Clostridium botulinum) (P0DPI0 whole entry, looked up): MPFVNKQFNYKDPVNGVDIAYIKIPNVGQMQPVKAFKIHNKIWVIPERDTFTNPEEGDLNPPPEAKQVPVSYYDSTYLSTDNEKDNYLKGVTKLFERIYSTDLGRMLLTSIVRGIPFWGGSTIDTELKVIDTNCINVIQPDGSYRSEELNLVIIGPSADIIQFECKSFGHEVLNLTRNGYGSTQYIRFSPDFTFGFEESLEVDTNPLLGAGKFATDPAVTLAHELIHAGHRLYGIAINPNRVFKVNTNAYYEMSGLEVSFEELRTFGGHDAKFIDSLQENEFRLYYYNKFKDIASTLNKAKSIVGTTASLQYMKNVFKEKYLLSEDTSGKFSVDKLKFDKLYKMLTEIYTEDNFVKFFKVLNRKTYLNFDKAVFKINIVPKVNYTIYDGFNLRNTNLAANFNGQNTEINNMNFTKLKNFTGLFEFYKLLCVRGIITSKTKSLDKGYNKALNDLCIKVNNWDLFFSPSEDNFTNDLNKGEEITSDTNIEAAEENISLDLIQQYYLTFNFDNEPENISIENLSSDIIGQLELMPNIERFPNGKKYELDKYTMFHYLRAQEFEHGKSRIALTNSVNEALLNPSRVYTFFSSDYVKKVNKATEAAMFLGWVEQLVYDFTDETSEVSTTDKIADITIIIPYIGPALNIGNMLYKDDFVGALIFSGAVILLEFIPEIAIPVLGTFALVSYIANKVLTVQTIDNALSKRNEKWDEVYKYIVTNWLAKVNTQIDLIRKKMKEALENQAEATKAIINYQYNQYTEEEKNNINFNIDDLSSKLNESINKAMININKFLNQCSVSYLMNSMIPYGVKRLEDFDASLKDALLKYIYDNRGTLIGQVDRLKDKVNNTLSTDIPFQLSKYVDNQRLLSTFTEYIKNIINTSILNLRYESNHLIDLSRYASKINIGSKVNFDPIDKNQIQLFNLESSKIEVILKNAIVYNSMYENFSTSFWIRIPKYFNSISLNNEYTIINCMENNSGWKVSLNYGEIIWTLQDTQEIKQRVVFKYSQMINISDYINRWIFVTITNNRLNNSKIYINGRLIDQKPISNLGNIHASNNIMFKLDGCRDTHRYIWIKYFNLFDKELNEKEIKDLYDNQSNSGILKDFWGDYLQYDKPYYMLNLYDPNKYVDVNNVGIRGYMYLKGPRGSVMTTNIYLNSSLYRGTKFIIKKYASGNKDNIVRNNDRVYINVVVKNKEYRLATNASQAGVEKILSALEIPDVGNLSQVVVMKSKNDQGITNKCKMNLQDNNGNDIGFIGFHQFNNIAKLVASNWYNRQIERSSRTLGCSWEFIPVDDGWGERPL
Sequence of ATP-binding cassette sub-family B member 6 (Homo sapiens) (Q9NP58 whole entry, looked up): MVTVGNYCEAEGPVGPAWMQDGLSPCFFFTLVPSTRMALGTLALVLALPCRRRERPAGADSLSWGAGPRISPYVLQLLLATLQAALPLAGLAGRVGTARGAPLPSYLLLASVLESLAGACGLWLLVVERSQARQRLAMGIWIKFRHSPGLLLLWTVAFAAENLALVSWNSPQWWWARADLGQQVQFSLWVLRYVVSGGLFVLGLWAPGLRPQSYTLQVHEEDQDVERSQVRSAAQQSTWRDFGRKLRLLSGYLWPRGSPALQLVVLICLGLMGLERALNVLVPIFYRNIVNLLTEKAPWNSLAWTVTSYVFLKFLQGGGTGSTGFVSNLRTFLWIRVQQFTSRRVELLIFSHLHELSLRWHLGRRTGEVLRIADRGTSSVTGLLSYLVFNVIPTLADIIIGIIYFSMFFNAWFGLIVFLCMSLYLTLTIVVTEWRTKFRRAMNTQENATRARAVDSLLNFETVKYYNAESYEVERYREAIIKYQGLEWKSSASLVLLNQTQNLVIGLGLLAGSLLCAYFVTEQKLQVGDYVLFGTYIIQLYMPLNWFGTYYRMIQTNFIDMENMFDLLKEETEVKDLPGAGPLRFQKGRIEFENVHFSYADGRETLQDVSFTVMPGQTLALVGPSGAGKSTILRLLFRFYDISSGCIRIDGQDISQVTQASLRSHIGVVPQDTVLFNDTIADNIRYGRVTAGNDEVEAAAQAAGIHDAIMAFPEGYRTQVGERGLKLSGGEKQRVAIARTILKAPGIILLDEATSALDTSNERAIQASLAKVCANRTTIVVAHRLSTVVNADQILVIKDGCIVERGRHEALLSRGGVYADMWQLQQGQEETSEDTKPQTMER
Sequence of Integrin beta-1 (Homo sapiens) + Integrin alpha-4 (Homo sapiens) (P05556 whole entry, looked up): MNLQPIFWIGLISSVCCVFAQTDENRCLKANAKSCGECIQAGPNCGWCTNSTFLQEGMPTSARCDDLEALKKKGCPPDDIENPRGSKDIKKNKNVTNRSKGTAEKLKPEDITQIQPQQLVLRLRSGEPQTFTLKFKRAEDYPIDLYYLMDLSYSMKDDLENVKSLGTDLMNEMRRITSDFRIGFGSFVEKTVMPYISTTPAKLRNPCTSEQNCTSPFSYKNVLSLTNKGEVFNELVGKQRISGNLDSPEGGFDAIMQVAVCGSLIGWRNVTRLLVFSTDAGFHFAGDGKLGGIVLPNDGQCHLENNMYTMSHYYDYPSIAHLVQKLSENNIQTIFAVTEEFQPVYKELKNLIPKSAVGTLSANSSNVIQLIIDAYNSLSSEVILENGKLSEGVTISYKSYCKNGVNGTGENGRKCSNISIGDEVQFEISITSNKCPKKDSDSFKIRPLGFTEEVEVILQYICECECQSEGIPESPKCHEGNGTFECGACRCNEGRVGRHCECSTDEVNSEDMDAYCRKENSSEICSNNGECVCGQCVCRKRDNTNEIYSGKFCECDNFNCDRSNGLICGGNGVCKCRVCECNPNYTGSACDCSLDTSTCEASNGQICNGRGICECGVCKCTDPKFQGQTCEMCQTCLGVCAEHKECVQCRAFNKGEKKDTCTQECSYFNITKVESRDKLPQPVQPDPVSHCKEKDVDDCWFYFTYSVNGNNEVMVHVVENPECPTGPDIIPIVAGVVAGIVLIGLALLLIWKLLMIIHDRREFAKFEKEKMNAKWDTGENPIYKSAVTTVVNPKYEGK
Sequence of Integrin beta-1 (Homo sapiens) + Integrin alpha-4 (Homo sapiens) (P13612 whole entry, looked up): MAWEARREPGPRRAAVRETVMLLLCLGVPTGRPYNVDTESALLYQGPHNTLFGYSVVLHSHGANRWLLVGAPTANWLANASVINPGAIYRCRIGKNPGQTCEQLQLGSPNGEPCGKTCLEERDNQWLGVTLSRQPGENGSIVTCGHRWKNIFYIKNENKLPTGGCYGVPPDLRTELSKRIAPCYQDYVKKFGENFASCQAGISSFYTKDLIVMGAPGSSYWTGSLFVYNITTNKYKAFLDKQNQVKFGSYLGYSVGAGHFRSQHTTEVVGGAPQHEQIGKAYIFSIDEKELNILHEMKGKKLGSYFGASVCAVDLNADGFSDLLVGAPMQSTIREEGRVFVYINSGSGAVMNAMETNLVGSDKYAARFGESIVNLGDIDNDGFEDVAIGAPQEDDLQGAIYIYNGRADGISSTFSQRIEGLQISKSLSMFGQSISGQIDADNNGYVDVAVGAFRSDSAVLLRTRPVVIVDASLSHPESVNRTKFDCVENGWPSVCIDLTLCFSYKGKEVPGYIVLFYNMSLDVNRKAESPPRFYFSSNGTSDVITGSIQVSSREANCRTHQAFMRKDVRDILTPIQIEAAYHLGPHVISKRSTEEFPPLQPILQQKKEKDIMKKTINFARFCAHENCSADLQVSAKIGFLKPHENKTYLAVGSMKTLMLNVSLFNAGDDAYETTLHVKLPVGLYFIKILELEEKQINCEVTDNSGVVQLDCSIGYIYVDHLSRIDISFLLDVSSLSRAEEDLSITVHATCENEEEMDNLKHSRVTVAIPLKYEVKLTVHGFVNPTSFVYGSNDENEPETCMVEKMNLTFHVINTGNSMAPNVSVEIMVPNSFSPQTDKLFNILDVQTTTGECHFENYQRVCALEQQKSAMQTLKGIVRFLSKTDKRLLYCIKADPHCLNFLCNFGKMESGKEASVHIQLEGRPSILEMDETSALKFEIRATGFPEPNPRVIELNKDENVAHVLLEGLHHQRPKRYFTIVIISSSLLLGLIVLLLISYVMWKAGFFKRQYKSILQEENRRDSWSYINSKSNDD

## CCn1ccnc1CN1CCCC(C(=O)c2cc(F)ccc2OC)C1 (stereo not given)
[1]
  percent of DMSO control GFP: 100% (inactive)
[2]
  GFP response vs DMSO: 93% (inactive)
[3]
  percent response of DMSO control: 96.7% (inactive)
[4]
  GFP response vs DMSO: 99.9% (inactive)
[5]
  GFP response, % of DMSO: 102% (inactive)
[6]
  double positive events: 61.5%
  vesicle binding response: 125% (inactive)
[7]
  inhibition: -3.16% (inactive)
[8]
  superoxide response (% of plate): 96.9% (inactive)
[9]
  aptamer binding inhibition: 2% (inactive)
[10]
  response: -6.87% (inactive)
[11]
  inhibition: 18.6% (inactive)
[12]
  response: 1.54% (inactive)
[13]
  binding (% of control): 98.4% (inactive)
[14]
  inhibition: 0.8% (inactive)
[15]
  inhibition: -1.2% (inactive)
[16]
  inhibition: -1.6% (inactive)
[17]
  efflux inhibition (fraction of control): -0.21 (inactive)
[18]
  inhibition: 3% (inactive)
[19]
  differentiation response: -8.8% (inactive)

## C[N+]1(C)C2CCC1CC(OC(=O)C(CO)c1ccccc1)C2 (stereo not given)
[1]
  percent of DMSO control GFP: 106% (inactive)
[2]
  GFP response vs DMSO: 99.3% (inactive)
[3]
  percent response of DMSO control: 112% (inactive)
[4]
  GFP response vs DMSO: 88.1% (inactive)
[5]
  GFP response, % of DMSO: 105% (inactive)
[6]
  double positive events: 61.8%
  vesicle binding response: 233% (inactive)
[7]
  inhibition: -6.68% (inactive)
[8]
  superoxide response (% of plate): 105% (inactive)
[9]
  aptamer binding inhibition: 5% (inactive)
[10]
  response: -0.63% (inactive)
[11]
  inhibition: 6.92% (inactive)
[12]
  response: -1.74% (inactive)
[13]
  binding (% of control): 98% (inactive)
[14]
  inhibition: -5.3% (inactive)
[15]
  inhibition: -0.6% (inactive)
[16]
  inhibition: 2.6% (inactive)
[17]
  efflux inhibition (fraction of control): 0.05 (inactive)
[18]
  inhibition: -4% (inactive)
[19]
  differentiation response: -6.6% (inactive)

## COP(=S)(OC)SCN1C(=O)c2ccccc2C1=O
[1]
  percent of DMSO control GFP: 90.6% (inactive)
[2]
  GFP response vs DMSO: 92.7% (inactive)
[3]
  percent response of DMSO control: 97% (inactive)
[4]
  GFP response vs DMSO: 144% (inactive)
[5]
  GFP response, % of DMSO: 107% (inactive)
[6]
  double positive events: 63.5%
  vesicle binding response: 194% (inactive)
[7]
  inhibition: 0.59% (inactive)
[8]
  superoxide response (% of plate): 97.7% (inactive)
[9]
  aptamer binding inhibition: -4% (inactive)
[10]
  response: -10.4% (inactive)
[11]
  inhibition: -11.6% (inactive)
[12]
  response: 6.49% (inactive)
[13]
  binding (% of control): 96.4% (inactive)
[14]
  inhibition: -1.7% (inactive)
[15]
  inhibition: -0.5% (inactive)
[16]
  inhibition: -2.9% (inactive)
[17]
  efflux inhibition (fraction of control): -0.09 (inactive)
[18]
  inhibition: -1% (inactive)
[19]
  differentiation response: 3.88% (inactive)

## O=C1NC(=O)C2(Cc3ccccc3N3CCCC32)C(=O)N1c1ccc(Cl)cc1 (stereo not given)
[1]
  percent of DMSO control GFP: 106% (inactive)
[2]
  GFP response vs DMSO: 88.8% (inactive)
[3]
  percent response of DMSO control: 101% (inactive)
[4]
  GFP response vs DMSO: 93.3% (inactive)
[5]
  GFP response, % of DMSO: 97.5% (inactive)
[6]
  double positive events: 64.8%
  vesicle binding response: 186% (inactive)
[7]
  inhibition: 14.1% (inactive)
[8]
  superoxide response (% of plate): 104% (inactive)
[9]
  aptamer binding inhibition: 6% (inactive)
[10]
  response: -5.5% (inactive)
[11]
  inhibition: -2.86% (inactive)
[12]
  response: 0.31% (inactive)
[13]
  binding (% of control): 100% (inactive)
[14]
  inhibition: -0.7% (inactive)
[15]
  inhibition: 0.8% (inactive)
[16]
  inhibition: 0.9% (inactive)
[17]
  efflux inhibition (fraction of control): 0.24 (inactive)
[18]
  inhibition: 12% (inactive)
[19]
  differentiation response: 1.22% (inactive)
